Assay outcomes: PubChem, National Center for Advancing Translational Sciences (NCATS)
In the library only some 10% were active in any assay of this set; here they are far more common.
CtBP-E1A blk: CtBP/E1A binding inhibition; AlphaScreen GST-E1A/His-CtBP binding, 1536-well; active compounds read low; activity change, % (test concentration not listed); hit rate 0.49% among 340,000; AID 651724; in the data active means activity change below about -65%; inconclusive means mostly about -30% to -63%; further: on the % scale 0 is the no-effect control and ±100 the full control effect
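Steps: dispense buffer (Tris pH 8.0, NaCl 300 mM, TCEP 1 mM, BSA, Tween 20); add 5X protein mix (GST-E1A, His-CtBP, 125 nM each); pin 23 nL compound; 2 h at 37 °C, dark; add 5X beads (50 ug/mL); 1 h; read.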
G9a inh: inhibitors of human histone lysine methyltransferase G9a; hit rate 8.8% among 350,000; Potency, µM (series often up to 102 µM), for inactives: at the highest dose activity, negative = inhibition, usual class: inhibitors; G9a H3K9 monomethylation, AlphaScreen, 2 h; further: potency means the concentration at half of the fitted maximal effect; on the % scale 0 is the no-effect control and ±100 the full control effect; nearly all actives have a fitted effect of over 75% in size
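Chemiluminescent proximity detection of H3K9 monomethylation, read after 10 min bead incubation in the dark. Reaction: 20 nM G9a, 500 nM biotin-H3K9 peptide, 20 uM SAM cofactor, 2 h, room temperature, following 15 min enzyme-compound preincubation.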
Six1-Eya2 blk: Six1/Eya2 interaction inhibition; hit rate 0.56% among 360,000; activity change, % (no concentration beside the values); AlphaScreen GST-Six1/His-Eya2 binding, biochemical; active compounds read low; in the data active means activity change below about -65%; inconclusive means mostly about -30% to -63%; further: on the % scale 0 is the no-effect control and ±100 the full control effect
Target sequence (O00167 whole entry, looked up): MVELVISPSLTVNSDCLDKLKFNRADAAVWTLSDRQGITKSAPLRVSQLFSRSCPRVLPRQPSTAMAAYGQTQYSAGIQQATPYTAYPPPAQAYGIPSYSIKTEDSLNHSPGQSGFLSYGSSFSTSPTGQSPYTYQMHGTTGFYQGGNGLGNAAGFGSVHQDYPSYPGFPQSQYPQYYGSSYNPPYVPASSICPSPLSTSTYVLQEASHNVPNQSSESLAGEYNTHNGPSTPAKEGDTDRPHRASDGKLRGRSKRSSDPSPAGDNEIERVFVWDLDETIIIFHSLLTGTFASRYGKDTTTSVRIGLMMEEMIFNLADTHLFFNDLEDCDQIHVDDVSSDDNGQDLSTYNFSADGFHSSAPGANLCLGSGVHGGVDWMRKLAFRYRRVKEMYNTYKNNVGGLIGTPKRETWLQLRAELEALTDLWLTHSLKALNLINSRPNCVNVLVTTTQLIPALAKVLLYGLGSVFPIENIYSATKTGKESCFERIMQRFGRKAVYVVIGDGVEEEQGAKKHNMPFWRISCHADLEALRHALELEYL
Target sequence (Q15475 whole entry, looked up): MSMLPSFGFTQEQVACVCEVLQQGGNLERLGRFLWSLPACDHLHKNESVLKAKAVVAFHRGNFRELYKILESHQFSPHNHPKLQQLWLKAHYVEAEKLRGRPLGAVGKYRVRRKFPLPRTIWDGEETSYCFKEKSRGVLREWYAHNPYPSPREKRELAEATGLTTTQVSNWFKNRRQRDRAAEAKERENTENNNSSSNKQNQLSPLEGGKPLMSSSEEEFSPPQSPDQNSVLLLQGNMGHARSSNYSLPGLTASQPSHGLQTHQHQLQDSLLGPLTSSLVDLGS
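AlphaScreen with GST-Six1 and His-Eya2 (5X mix: 250 nM and 500 nM), glutathione donor and nickel acceptor beads; buffer 50 mM Tris pH 8.0, 300 mM NaCl, 1 mM TCEP; 1 h at 37 C in the dark.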
HP1b binding inh: inhibitors of HP1-beta chromodomain binding to methylated histone tails. hit rate 0.56% among 390,000. AlphaScreen HP1-beta / biotin-H3K9me3 peptide binding. Potency, µM (doses to about 114 µM), for inactives: at the top dose activity change, negative = inhibition, usual class: inhibitors. P83916; further: potency means the concentration at half of the fitted maximal effect; nearly all actives have a fitted effect of over 70% in size
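Compound inhibition of the preformed complex between 50 nM HP1-beta and 50 nM biotinylated H3K9me3 peptide was read by AlphaScreen. Buffer was PBS pH 7.4 with 0.01% Tween-20. Incubations ran 30 min at room temperature, with 10 ug/mL donor/acceptor beads.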
JMJD2A Tudor: inhibitors of human JMJD2A Tudor domain; AlphaScreen JMJD2A-Tudor / H3K4me3 peptide binding; Potency, µM (top dose mostly 114 µM), without a hit: at the top dose activity change, negative = inhibition, most hits filed as inhibitors; hit rate 4.4% among 390,000; further: potency means the concentration at half of the fitted maximal effect; on the % scale 0 is the no-effect control and ±100 the full control effect; nearly all actives have a fitted effect of over 50% in size
BAZ2B inh: blocks human BAZ2B; Q9UIF8; AlphaScreen BAZ2B-H3K14Ac peptide displacement; Potency, µM (highest dose often 114 µM), for inactives: top-dose activity change, negative = inhibition, usual class: inhibitors; hit rate 4.4% among 360,000; further: potency means the concentration at half of the fitted maximal effect; on the % scale 0 is the no-effect control and ±100 the full control effect; nearly all actives have a fitted effect of over 60% in size
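AlphaScreen displacement of biotin-H3(5-23)K14Ac peptide (50 nM final) from BAZ2B (50 nM final) in PBS pH 7.4, 0.01% Tween-20; complex preformed 30 min RT, then compounds (top 110 uM) 30 min RT, beads 20 min dark.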
Numbers without * were called inactive; [ ] = remark or other dose. Unless noted, the call rests on the fitted dose curve; in most records, active means well fitted inhibition curve with a large enough effect; inconclusive means small, poorly fitted or top-dose-only effect; inactive means no such curve, though single readings can be large or run the other way.

Screening C(=Nc1cccc2c(N=Cc3ccco3)cccc12)c1ccco1 returned G9a inh 40µM*, Six1-Eya2 blk 3, HP1b binding inh -5%, JMJD2A Tudor -32% and BAZ2B inh 28µM*.
COC(=O)c1c(C(=O)OC)c2cccc3cc(-c4ccccc4)c4ccc1c4n32 was read as CtBP-E1A blk inconclusive, G9a inh inconclusive, Six1-Eya2 blk inconclusive, HP1b binding inh inconclusive, JMJD2A Tudor 8.9µM* and BAZ2B inh 2.5µM*.
c1cncc(-c2cc(-n3ccnc3)ncn2)c1 was read as G9a inh -39%[0.501 µM].
For CC(C)(C)NC(=O)NC(=O)CN1c2cccc3cccc(c23)S1(=O)=O the results were CtBP-E1A blk 28, G9a inh inconclusive, Six1-Eya2 blk 5, HP1b binding inh 51%, JMJD2A Tudor -4% and BAZ2B inh 15%.
Cc1ccc(NC(=O)Cn2cc(S(=O)(=O)Cc3ccc(F)cc3)c3ccccc32)cc1Cl was read as G9a inh -50%[59 µM], HP1b binding inh -30%, JMJD2A Tudor 56µM* and BAZ2B inh 50µM*.
`O=C(/C=C/c1ccco1)N(Cc1ccccc1F)C1CCS(=O)(=O)C1` (centres undefined) gave CtBP-E1A blk 1, G9a inh inconclusive, Six1-Eya2 blk -7, HP1b binding inh 41%, JMJD2A Tudor -15% and BAZ2B inh -27%.
`O=C(O)c1cccc(-c2ccc(/C=c3/sc4nc5ccccc5n4c3=O)o2)c1` gave G9a inh 7.9µM*, Six1-Eya2 blk -23, HP1b binding inh inconclusive, JMJD2A Tudor 22µM* and BAZ2B inh 25µM*.
O=C(O)CN1C(=O)/C(=C\c2cc(Br)ccc2OCc2ccc(Cl)cc2)SC1=S was read as G9a inh 14µM*, Six1-Eya2 blk -13, HP1b binding inh 11%, JMJD2A Tudor 56µM* and BAZ2B inh 50µM*.
Cc1c(Cl)cccc1NC(=O)CNc1cccc(C(F)(F)F)c1 was read as CtBP-E1A blk -17, G9a inh 71µM*, Six1-Eya2 blk -11, HP1b binding inh 33%, JMJD2A Tudor -17% and BAZ2B inh 7%.
Screening CCC1=[N+](C)CCn2c(C)ccc21 returned CtBP-E1A blk 4, G9a inh 1.8µM*, Six1-Eya2 blk 4, HP1b binding inh 9%, JMJD2A Tudor inconclusive and BAZ2B inh 5%.
`COc1cccc(NC(=O)CN2C(=O)NC3(CCCc4ccccc43)C2=O)c1` (centres undefined) gave CtBP-E1A blk 7, G9a inh 10µM*, Six1-Eya2 blk 0, HP1b binding inh 39%, JMJD2A Tudor -1% and BAZ2B inh -4%.
CC(=O)c1ccc(NC(=O)CSc2cn[nH]n2)cc1 was read as CtBP-E1A blk -1, G9a inh inconclusive, Six1-Eya2 blk -9, HP1b binding inh 42%, JMJD2A Tudor 3% and BAZ2B inh -4%.
COc1ccc(NS(=O)(=O)c2cn(C)cn2)c(OC)c1 was read as CtBP-E1A blk 2, G9a inh 8%, Six1-Eya2 blk 4, HP1b binding inh 30%, JMJD2A Tudor -16% and BAZ2B inh -2%[57.1 µM].
For Cc1c(C(=O)N2CCN(C3CCS(=O)(=O)C3)CC2)oc2ccc(Cl)cc12 (centres undefined) the results were CtBP-E1A blk 8, G9a inh -31%, Six1-Eya2 blk -1, HP1b binding inh 22%, JMJD2A Tudor 1% and BAZ2B inh 9%.
`Cc1ccsc1/C=N/Nc1nc2ccccc2s1` gave CtBP-E1A blk -14, G9a inh 4%[59 µM], Six1-Eya2 blk -1, HP1b binding inh -16%, JMJD2A Tudor -33% and BAZ2B inh inconclusive.
CCN(CC)C(=O)c1csc(Nc2ccc(C)cc2)n1 was read as CtBP-E1A blk -3, G9a inh 13µM*, Six1-Eya2 blk -3, HP1b binding inh -2%, JMJD2A Tudor -33% and BAZ2B inh inconclusive.
For CC1(C)CC(=O)C(=Cc2cn(CCC#N)nc2-c2ccc(F)cc2)C(=O)C1 the results were CtBP-E1A blk -12, G9a inh 10µM*, Six1-Eya2 blk 6, HP1b binding inh 48%, JMJD2A Tudor -3% and BAZ2B inh -3%.
For O=C(O)C(=O)/C(=C\c1ccsc1)c1ccc2ccccc2n1 the results were CtBP-E1A blk 0, G9a inh inconclusive, Six1-Eya2 blk -10, HP1b binding inh 5%, JMJD2A Tudor 89µM* and BAZ2B inh -6%.
Screening CC1C(=O)NN=C1c1ccc([N+](=O)[O-])cc1 (centres undefined) returned CtBP-E1A blk -8, Six1-Eya2 blk -3, HP1b binding inh 17% and JMJD2A Tudor -16%.
Screening CCOC(=O)N1CCN(C(=O)C2CCN(C(=O)c3ccccc3C)CC2)CC1 returned CtBP-E1A blk -11, Six1-Eya2 blk -29, HP1b binding inh 7.9µM* and JMJD2A Tudor 7.1µM*.
For CC1CCCCC1NS(=O)(=O)c1ccc(S(=O)(=O)NCc2ccncc2)cc1 (centres undefined) the results were CtBP-E1A blk 3, G9a inh 18µM*, Six1-Eya2 blk 6, HP1b binding inh 27%, JMJD2A Tudor -12% and BAZ2B inh inconclusive.
O=C1C([N+](=O)[O-])=C(O)c2cccc3cccc1c23 was read as G9a inh 1.3µM* and BAZ2B inh 45µM*.
Screening Cc1ccc(C(=O)C2=C(O)C(=O)N(Cc3cccnc3)C2c2ccc(Br)cc2)o1 (centres undefined) returned CtBP-E1A blk -5, G9a inh inconclusive, Six1-Eya2 blk 2, HP1b binding inh 8%, JMJD2A Tudor -20% and BAZ2B inh -1%.
Cn1c(=O)c2c(nc(CN3CCc4ccccc4C3)n2CCCO)n(C)c1=O was read as CtBP-E1A blk 4, G9a inh 11µM*, Six1-Eya2 blk -5, HP1b binding inh 39%, JMJD2A Tudor 1% and BAZ2B inh -14%.
`O=C(Nc1c(C(=O)O)[nH]c2ccc(F)cc12)c1cccc(C(F)(F)F)c1` gave CtBP-E1A blk -14, G9a inh inconclusive, Six1-Eya2 blk -25, HP1b binding inh inconclusive, JMJD2A Tudor 79µM* and BAZ2B inh -38%.
`CCNC(=S)NN=C1CCC(C(C)(C)C)CC1` (centres undefined) gave CtBP-E1A blk 5, G9a inh inconclusive, Six1-Eya2 blk -4, HP1b binding inh -8%, JMJD2A Tudor -29% and BAZ2B inh 79µM*.
For O=C1C(Cl)=C(NCc2ccco2)C(=O)c2ccccc21 the results were CtBP-E1A blk inconclusive, Six1-Eya2 blk inconclusive, HP1b binding inh 50µM* and JMJD2A Tudor inconclusive.
